Records with an inconclusive call do not appear. Calls of active or inactive are those of the source. Calls follow the shape of the dose curve; as a rule, active = well fitted cell-killing curve with a large enough effect in the repeat runs; inconclusive = weak or mixed curves, or effect the other way; inactive = flat fitted curve, though single readings scatter.
Experiment: cAMP Responsive Elements (CRE) small molecule antagonists, cell-based qHTS assay: qHTS cell viability counter screen (AID 2060913); also: nearly all actives have a fitted effect of over 40% in size
Settings: CRE-bla HEK293T viability, CellTiter-Glo luminescence, 5 h; series mostly up to 92.4 µM; viability change, negative = cytotoxic: at the top concentration
Text: U.S. Tox21 Program National Center for Advancing Translational Sciences [NCATS] Division of Preclinical Innovation [DPI] U.S. Environmental Protection Agency [EPA] National Institutes of Environmental Health Sciences [NIEHS] National Toxicology Program [NTP] U.S. Food and Drug Administration [FDA] Tox21 Assay Overview: CREB (cyclic-AMP Responsive Element Binding Protein) is a cellular transcription factor. It binds to certain DNA sequences called cAMP Responsive Elements (CRE) and regulates the transcription of the genes. […] This cell line can be used to find agonists/antagonists of the cyclic AMP signaling pathway. The activation of the report gene under culture conditions can be detected by fluorescence intensity. This cell line has been used to screen the Tox21 10K compound library to identify agonists that induce oxidative stress. The cytotoxicity of the Tox21 compound library against the CRE-bla cell line was tested in parallel by measuring the cell viability using CellTiter-Glo assay (Promega, Madison, WI) in the same wells.
Tox21 Assay Protocol Summary: CRE-bla Hek 293T cells were suspended in assay medium (DMEM containing 10% dialyzed FBS, 0.1 mM NEAA, 1 mM sodium pyruvate and 25 mM HEPES) and dispensed at 2,000 cells/4 uL /well into 1536-well black wall/clear bottom plates using a Multidrop Combi (ThermoFisher Scientific, Waltham, MA) dispenser. After the assay plates were incubated at 37 C/5% CO2 for 18 hrs, 23 nL of compounds dissolved in DMSO, positive controls or DMSO only was transferred to the assay plate by a pintool workstation (Kalypsys, San Diego, CA), followed by addition of 1 uL of 1.25uM NKH477 (0.25 uM as final concentration) in assay medium using a Flying Reagent Dispenser (Aurora Discovery, San Diego, CA). The plates were incubated at 37 C and 5% CO2 for 3 hrs. Then 1 uL of LiveBLAzer B/G FRET substrate (Invitrogen, Carlsbad, CA) was added to each well using Bioraptr Flying Reagent Dispenser (FRD, Aurora Discovery, San Diego, CA). The plates were incubated at room temperature for 2 h, then fluorescence intensities were measured using an Envision plate reader (PerkinElmer, Shelton, CT) at Excitation 405nm, Emission 460nm and 530nm. The % activity was determined from the ratio of 460nm/530nm. For cell viability readout that measures cytotoxicity, 4 uL /well of CellTiter-Glo reagent was added into the assay plates using Bioraptr FRD. After 30 min incubation at room temperature, the luminescence intensity in the assay plates was measured using a ViewLux (PerkinElmer, Shelton, CT) plate reader.
% is scaled to controls: 0 for no effect and ±100 for the full control effect; potency is read from the fitted curve at half-maximal effect.

Compound	viability change, negative = cytotoxic	Potency
CC1CCC(C(C)CS)CC1S (stereo not given)	-0.615% (inactive)	–
CN1CCN(c2c(F)cc3c(=O)c(C(=O)O)cn4c3c2SCC4)CC1	5.6% [at 42.5 µM] (inactive)	–
O=C(Nc1ccc([N+](=O)[O-])cc1)Nc1ccc([N+](=O)[O-])cc1 (tested in a mixture with another compound)	8.65% [at 42.5 µM] (inactive)	–
CC(=O)OCCOCCOCCOC(C)=O	–	inactive
c1ccc2scnc2c1	–	inactive
CCOC(=O)CN1CCCC1=O	-1.41% [at 42.5 µM] (inactive)	–
CCCCCC(C)N (stereo not given)	7.72% [at 42.5 µM] (inactive)	–
CCc1ccc(O)cc1	–	inactive
Cc1c(OCC(F)(F)F)ccnc1CS(=O)c1nc2ccccc2[nH]1 (stereo not given)	–	inactive
C=C(C)C(=O)OCCOC(=O)C(=C)C	–	inactive
CCCC(=O)OC/C=C(\C)CCC=C(C)C	-0.184% (inactive)	–
CCCCNc1ccc(C(=O)OCCOCCOCCOCCOCCOCCOCCOCCOCCOC)cc1	-0.903% [at 42.5 µM] (inactive)	–
C=C(C)CC(C)(C)C	–	inactive
Cc1ccc(S(=O)(=O)O)cc1C	–	inactive
CC(=O)CC(=O)OC(C)(C)C	0.0883% (inactive)	–
CC1(C)C(=O)NC(=O)N1CO	-5.08% (inactive)	–
Oc1ccc2c(c1)-c1ccccc1C2	-15.6% (inactive)	–
C=C(CC(=O)O)C(=O)O	–	inactive
O=C(O)C1(C(=O)O)CCC1.[NH2-].[NH2-].[Pt+2]	-0.295% [at 42.5 µM] (inactive)	–
O=c1[nH]cnc2ccccc12	-1.25% (inactive)	–

Compound	viability change, negative = cytotoxic	Potency
C=C(C)C(=O)OCCCCCCCCCCCCCCCCCC	12.4% [at 18.9 µM] (inactive)	–
NCc1ccccc1	-3.63% (inactive)	–
CCCCC(CC)CN=C(N)NC(N)=NCCCCCCN=C(N)NC(N)=NCC(CC)CCCC (stereo not given)	–	21.1 µM (active)
OC(CCN1CCCCC1)(c1ccccc1)C1CC2C=CC1C2 (stereo not given)	-2% [at 42.5 µM] (inactive)	–
NC[C@H]1O[C@H](O[C@H]2[C@H](O)[C@@H](O[C@H]3O[C@H](CO)[C@@H](O)[C@H](N)[C@H]3O)[C@H](N)C[C@@H]2N)[C@H](N)[C@@H](O)[C@@H]1O	-2.98% [at 18.9 µM] (inactive)	–
O=C(c1ccccc1)c1ccccc1O	–	inactive
[K+]	1.46% (inactive)	–
CSc1cnc(C)cn1	5.13% [at 240 µM] (inactive)	–
O=C(N/N=C/c1ccccc1O)c1ccncc1	14% [at 42.5 µM] (inactive)	–
CCC(C)C(=O)OCCc1ccccc1 (stereo not given)	-3.33% (inactive)	–
CCCCCCCC/C=C\CCCCCCCC(=O)N(CCO)CCO	-9.58% (inactive)	–
C/C(=N\O)c1ccc(OCC(=O)N2CCCCC2)cc1	-0.277% [at 42.5 µM] (inactive)	–
COc1cc2c(c(OC)c1OC)-c1ccc(OC)c(=O)cc1[C@@H](NC(C)=O)CC2	–	inactive
CCCCOCCOC(=O)c1ccccc1C(=O)OCCOCCCC	-11.8% (inactive)	–
Nc1c(Br)cc([N+](=O)[O-])cc1Br	-14.6% (inactive)	–
O=C1CCN(c2ccccc2)N1	4.43% (inactive)	–
Cc1c(N)cccc1[N+](=O)[O-]	6.43% (inactive)	–
CC(C)(C)NC(N)=O	-0.626% (inactive)	–
CC[C@]1(O)C[C@@H]2CN(CCc3c([nH]c4ccccc34)[C@@](C(=O)OC)(c3cc4c(cc3OC)N(C)[C@H]3[C@@](O)(C(=O)OC)[C@H](OC(C)=O)[C@]5(CC)C=CCN6CC[C@]43[C@@H]65)C2)C1	–	inactive
CC1(C)CC(N=C=O)CC(C)(CN=C=O)C1 (stereo not given)	–	inactive

Reference: PubChem BioAssay (Tox21)
